The record followed here is PubChem BioAssay (NCI).

Where “and” joins values, the source holds several entries; their conditions need not be identical. Identical values can stand only once. The panel holds about 83,000 compounds, 20% with a hit somewhere; the sample as a whole holds those more often.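 Single-concentration screen, 48 h exposure, 96-well plates. Endpoint: percent growth. Below 10 = active.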 Calls of active or inactive are those of the source.

The subject of this experiment is MDA-MB-468 breast. Put plainly: NCI-60 one-dose screen, 48 h (100 = growth as untreated, 0 = no growth, -100 = all killed). The settings on record: 10 µM unless noted.
As for `c1ccc2cc(Cn3c(-c4cccc5ccccc45)[n+](Cc4ccc5ccccc5c4)c4c5ccccc5c5ccccc5c43)ccc2c1`, the growth is -71.4% (active).

Turning to `CCCCCCCCCCCCNC(=O)[C@H]1CSC(c2cc3ccccc3s2)N1` (stereo not given in full), the growth is -57.9% (active).

With `COc1cc(CNC(=O)CCCC/C=C/C(C)C)ccc1OCc1cn(-c2ccc([N+](=O)[O-])cc2)nn1`, the growth was 77.4% (inactive).

Regarding `O=C(CCCC(=O)N/N=C/c1cc(Cl)ccc1O)N/N=C\c1cc(Cl)ccc1O`, the growth is 10.3% (inactive).

In the case of `NCCCn1c2c(c3cc(-c4ccn[nH]4)ccc3c1=O)C(=O)c1ccccc1-2`, the growth was 62.6% (inactive).

Consider `CCN(CC)CCCCCCNc1cc(OC)cc2cccnc12`, for which the growth is 23.4% (inactive).

On to `C=C1C(=O)O[C@H]2[C@H]1CC/C(COC(=O)c1cc3ccccc3s1)=C\CC[C@@]1(C)O[C@@H]21`, for which the growth was -48.4% (active).

Consider `CC(=O)N1N=C(c2cc3ccccc3oc2=O)CC1c1cn(-c2ccccc2)nc1-c1ccc(C)cc1` (stereo not given), for which the growth was 94.6% (inactive).

`COc1ccc(N=C(c2ccccc2)C2C(=O)c3ccccc3C2=O)cc1`: the growth is 72.5% (inactive).

In the case of `CC(C)C(=O)c1ccc(Cl)s1`, the growth is 91.6% (inactive).

Turning to `O=C(CCCC(=O)Nc1ccc(-n2nnc3cc(Cl)c(Cl)cc32)cc1)Nc1ccc(-n2nnc3cc(Cl)c(Cl)cc32)cc1`, the growth is 18.9% (inactive).

Consider `CCCCCCN1C=C/C(=C\C(=O)n2ccc3ccccc32)c2ccccc21`, for which the growth was -12% (active).

On to `COc1ccc(-c2cc3ccc(N(C)C)cc3nc2N)c(F)c1`, for which the growth is 4.96% (active).

Regarding `CC(C)(C)CC(C)(C)Nc1c(-c2c(O)c3ccccc3oc2=O)nc2sc3ccccc3n12`, the growth is 22.4% (inactive).

In the case of `COc1cc2c3c(n(CCCNC4CCC4)c(=O)c2cc1OC)-c1cc2c(cc1C3=O)OCO2`, the growth was 30.6% (inactive).

In the case of `CCOC(=O)CSc1c(-c2ccccc2)c2cc(Cl)ccc2[nH]c1=O`, the growth was 98% (inactive).

With `C1=C(N2CCCC2)CCC1`, the growth was 96.2% (inactive).

Turning to `FC(F)(F)c1cc(N2CCCCC2)nc(NCCCNc2ccnc3cc(Cl)ccc23)n1`, the growth is 1.13% (active).

For the molecule `O=C(Cc1nc2cc(Cl)c(Cl)cc2nc1CC(=O)c1ccccc1)c1ccccc1`, the growth is -55% (active).

With `CC(C)c1ccc(NC(=O)Cc2ccc(Nc3ncnc4cc(-c5cnn(CCN(C)C)c5)ccc34)cc2)cc1`, the growth is -86.9% [30 µM] (active).

On to `COc1ccc(C2CC(c3ccc(OC)cc3OC)=NN2c2ccc(S(N)(=O)=O)cc2)cc1` (stereo not given), for which the growth is 64.8% (inactive).

For `CCC(C)C1NC(=O)C(CCCCN)NC(=O)C(CCCCN)NC(=O)C(CC(C)C)NC(=O)C(CCCCN)NC(=O)C(C(C)CC)NC(=O)C(C(C)C)NC(=O)C(C(C)CC)NC(=O)C(CCCCN)NC(=O)C(CCCCN)NC(=O)C(C)NC(=O)C(CCCCN)NC(=O)C(CC(C)C)NC1=O` (stereo not given), the growth is 1.45% (active).

As for `CC1(C)/C(=C\CO)C2CCC1C2` (stereo not given), the growth was 101% (inactive).

For `CCN(CCCNc1cc2c(c(N)c1S(=O)(=O)O)C(=O)c1ccccc1C2=O)c1ccccc1`, the growth was 89% (inactive).

With `O=C(Nc1ccc(C23CC4CC(CC(c5ccccc5)(C4)C2)C3)cc1)c1cccs1`, the growth was 38.6% (inactive).

Take `Cc1ccc(NC2=C(Cl)C(=O)c3nc(C)ccc3C2=O)c(C)c1`: the growth is -70.2% (active).

For the molecule `CC(C)Cc1ccc(C(C)C(=O)NCc2ccc(Cn3c(=O)sn(-c4ccc(Cl)cc4)c3=O)cc2)cc1` (stereo not given), the growth is 54.4% (inactive).

Take `COC(=O)[C@H](Cc1cnc[nH]1)NC(=O)[C@@H](NC(=O)Nc1cc(C(F)(F)F)cc(C(F)(F)F)c1)C(C)C`: the growth is -60.9% [100 µM] (active).

As to `Cc1nc(Nc2cccnc2)sc1C(=O)/C=C/c1ccc(Cl)cc1`, the growth is 11.8% (inactive).

For the molecule `N#Cc1cnc2cc(OC[C@H](O)CO)c(NC(=O)CC3CSSC3)cc2c1Nc1ccc(OCc2cccc(F)c2)c(Cl)c1`, the growth was -78.3% (active).

`CC1CN(Cc2ccccc2)C(=O)NC1=O` (stereo not given): the growth is 111% (inactive).

Turning to `CCOC(=O)c1c(C)nn(CC(O)c2ccccc2)c1NC(=O)Nc1cccc(F)c1` (stereo not given), the growth is 82.6% (inactive).

As for `CS(=O)(=O)OCC1NC(=O)C(COS(C)(=O)=O)NC1=O` (stereo not given), the growth was 87% (inactive) and 79.3% (inactive).

Turning to `CCOc1cc(CCNS(=O)(=O)c2ccc(C)cc2)c(C(C)=O)cc1OCC`, the growth was 67.1% [100 µM] (inactive).

Take `O=C(Nc1cccc(Cl)c1)c1cc2ccccc2cc1O`: the growth is 55.4% (inactive) and 17.8% (inactive).

As to `C=C(C)C(C(=O)OCC)(C(=O)OCC)C(C)C`, the growth is 109% (inactive).

For the molecule `Cn1cc(-c2csc(-c3c[nH]c4ccc(Br)cc34)n2)c2ccnc(Cl)c21`, the growth is 14% (inactive).

Take `C=C1CC[C@@H]2[C@](C)(CO)[C@H](O)CC[C@@]2(C)[C@@H]1C/C(O)=C1\CCOC1=O`: the growth was 90.8% (inactive).

`CCOc1ccc(NC(=O)CSc2oc(-c3ccccc3)nc2S(=O)(=O)c2ccc(F)cc2)cc1`: the growth is 58.4% (inactive).

Regarding `CCN1C(=O)C(C)C=C(C)C=C1C` (stereo not given), the growth was 110% (inactive).
